Only a sample is shown.
aSyn 5UTR act = Activators via SNCA 5'UTR binding, MLPCN | activity score, % (tested at 7.5 µM), hits read low | actives 7.1% (n = 300,000) | alpha-synuclein 5'UTR reporter, activators screen; in the data active = activity score below about -60%
The depositor's hits bear a star.

SMILES | aSyn 5UTR act
N#C/C(=C/c1ccc(N2CCCC2)c([N+](=O)[O-])c1)c1nc2ccccc2[nH]1 | -78*
Cc1cc(CN2CCCC(C(=O)Nc3ccc(-c4nc5ccccc5[nH]4)cc3)C2)n[nH]1 (centres undefined) | -121*
O=C(/C=C/c1ccc2c(c1)OCO2)Nc1nncs1 | -115*
COc1cccc(Cn2c(N)c(C#N)c3nc4ccccc4nc32)c1OC | 53
O=[N+]([O-])c1ccc(Sc2n[nH]c(-c3ccccc3)n2)nc1 | -73*
S=C(NCc1ccccc1)NNc1nc2ccccc2[nH]1 | -74*
N#CCCCC#Cc1ccc2c(c1)COc1c3ccccc3nn1-2 | 77
CC1CCN(C(=O)Cn2cnc3c(cnn3C(C)(C)C)c2=O)CC1 | -85*
Cc1ccc(C(=O)/C=C/Nc2cccc(O)c2)cc1 | -194*
Fc1ccc(Nc2ccc(-c3ccc(F)cc3)nn2)cc1 | -161*
Cc1cnc(C(=O)Nc2ccc(N3CCOCC3)cc2)cn1 | -73*
CCN(CC)CCn1c(NC(=O)c2ccc(C)cc2)nc2ccccc21 | -65*
Cc1cc(C(c2nnnn2Cc2ccccc2)N2CCOCC2)c(C)n1-c1ccc2c(c1)OCO2 (centres undefined) | -315*
CC(=O)c1c(C)[nH]c(C(=O)Nc2ccc(C)cn2)c1C | 85
CCCCOC(=O)c1cc(-c2ccc(/C=N/n3cnnc3)o2)ccc1Cl | -74*
Cc1cc2nn(-c3ccccc3)nc2cc1NC(=O)c1cccs1 | -196*
O=C(NNC(=O)c1cccs1)c1ccc2ccccc2c1 | -71*
CC(C)Oc1cccc(C(=O)Nc2ccc(N3CCN(C)CC3)cc2)c1 | -76*
COc1ccc(CC(=O)Nc2cc3oc4ccccc4c3cc2OC)cc1 | -162*
CCCCN(C)S(=O)(=O)c1ccc(C(=O)Nc2nnc(-c3cccs3)o2)cc1 | 81
CC(=O)N1CCc2cc(N=NC3=C(O)CCCC3=O)ccc21 | -100*
c1ccc(COc2ccc(OCCn3cncn3)cc2)cc1 | -110*
O=C(NCCC1=CCCCC1)c1ccc(Br)o1 | -83*
Nc1ccc2nc(-c3ccccn3)[nH]c2c1 | -161*
O=C1CC(/C=C/c2ccc([N+](=O)[O-])cc2)=Nc2ccccc2N1 | -112*
SMILES | aSyn 5UTR act
O=C(NCCc1cccs1)c1ccc(Cl)c(Cl)c1 | -209*
Cn1c2ccccc2c(=O)c2cc(C#Cc3ccc(N)cc3)ccc21 | -89*
COC(=O)C1C(=O)C(C(=O)/C=C/c2ccccc2)C(=O)CC1(C)C (centres undefined) | -134*
Cc1cc(C)cc(NC(=O)c2cc(C)n(Cc3cccs3)c2C)c1 | -117*
C/C(=N\Nc1cccc2cccnc12)c1ccc(C)cc1 | -170*
Nc1nn(-c2ccccc2)c(N)c1N=Nc1ccccc1 | -106*
Cc1ccc(CNc2nc3ccccc3s2)s1 | 78
Clc1cccc2sc(N3CCOCC3)nc12 | -64*
O=C(N/N=C1\C(=O)c2cccc3cccc1c23)c1ccc(O)cc1 | -137*
CC/C(=N/NC(=O)c1ccccc1)c1ccc(OCCN2CCOCC2)cc1 | -103*
COc1ccc(/C=N/NC(=O)COc2ccccc2-c2ccccc2)cc1 | 70
COc1ccc(-c2cc(C(=O)Nc3ccc(C(N)=O)cc3)c3ccccc3n2)cc1 | -119*
COC(=O)c1ccc(N2OC3(C)C=CC2CC3)cc1 (centres undefined) | -88*
CC1(C)CC(=O)c2cc(N=C/C(C(=O)c3ccccc3)=C(\O)c3ccccc3)c(=O)oc2C1 | -72*
Oc1ccccc1/C=N/N1CCCCC1 | -77*
O=C(O)Cn1cc(/C=c2/sc3nc4ccccc4n3c2=O)c2ccccc21 | -162*
Cc1cc(C)nc(SCC(=O)N2CCc3ccccc32)n1 | -78*
COc1cccc(CNC(=O)CCC2CCCN(C(=O)c3cc4ccccc4o3)C2)c1 (centres undefined) | -78*
Brc1ccc2c(c1)OCCOCCOc1cc(Br)ccc1OCCOCCOCCO2 | 73
CCOC(=O)c1sc(NC(=O)c2cc3ccccc3o2)nc1C | -113*
Cc1ccsc1/C=N/N1CCN(c2ccccn2)CC1 | -94*
O=[N+]([O-])c1nn(-c2ccc3c(c2)OCCO3)n(O)c1=Nc1ccccc1 | 80
CCc1nnc(NC(=O)c2oc3cc(C)c(C)cc3c2C)s1 | -102*
O=[N+]([O-])c1ccc(-c2cnc(SCc3ccccc3Cl)[nH]2)cc1 | -89*
C=CCN1N=C(/C=C/c2ccc(C)cc2)CCC1=O | -89*
SMILES | aSyn 5UTR act
CCOC(=O)N1CCN(C(=O)CCCOc2ccccc2)CC1 | -115*
CC(C)c1ccc(NC(=O)c2ccccc2NC(=O)C2CCCCC2C(=O)O)cc1 (centres undefined) | -121*
Cc1ccc(CSCC(=O)Nc2ccccc2C(=O)O)cc1 | -94*
O=C(Nc1ccccn1)Nc1cccs1 | -77*
O=C(N/N=C/c1ccc(Br)s1)c1ccc([N+](=O)[O-])cc1 | 84
Cc1ccc(Nc2nc(Cl)c(C=O)s2)cc1Cl | -115*
O=C(c1ccc(Cl)cc1)C(CN1CCCCC1)c1ccccc1 (centres undefined) | -106*
COc1ccc(Nc2nc(C)cc(C)n2)cc1Cl | -114*
CN(C)S(=O)(=O)c1ccc(C(=O)Nc2nnc(-c3ccc4c(c3)CCCC4)o2)cc1 | 69
Cn1nc(OC(=O)Nc2ccc(Cl)cc2)cc1C(F)(F)F | -85*
Cc1ccnc(NC(=O)c2cccs2)c1 | -118*
CCCCn1nnc(NC(=O)c2ccc(-c3ccccc3)cc2)n1 | -129*
Cc1cc(/C=C2\SC(=S)NC2=O)c(C)n1-c1cccc(O)c1 | -111*
CCc1sc(C(=O)Nc2cccc(C(C)=O)c2)cc1C | -77*
Cc1ccnc(Nc2nc(-c3sc(C)nc3C)cs2)c1 | -161*
O=C(N/N=C/c1cc2c(cc1Br)OCO2)c1cc2ccccc2o1 | -66*
O=C1C2C3C=CC(C3)C2C(=O)N1c1ccc(-c2nc3ccccc3o2)cc1 (centres undefined) | -152*
c1cncc(Nc2nc(-c3cccs3)cs2)c1 | -218*
CCOC(=O)c1cnc2c(-c3ccc(Cl)cc3)cnn2c1C | -98*
Cn1c(-c2cccs2)nc2ccccc21 | -93*
CC(C)Cc1ccc(/C=C/C(=O)N2CCCCC2)cc1 | -121*
Cc1ccc(-c2ccc(SCC(=O)c3ccccc3)nn2)cc1 | -65*
Cc1ccc(S(=O)(=O)N2CCCC2CNC(=O)C(=O)Nc2ccc(F)cc2)cc1 (centres undefined) | -74*
Nc1c(N=Nc2cccc(Cl)c2)c(=O)[nH]n1-c1ccccc1 | -66*
C/C(=N\NC(=O)c1cc(Br)ccc1O)c1cccs1 | -111*
SMILES | aSyn 5UTR act
Cc1ccc(Sc2ncccc2COC(=O)NC(C)C)cc1 | -89*
COc1cc(/C=N/Nc2nc3ccccc3o2)cc(OC)c1O | -86*
Cc1ccccc1Cn1c(=O)n(Cc2ccco2)c(=O)c2ccccc21 | 56
Cc1ccc2nc(-c3ccc(N4C(=N)SC5CS(=O)(=O)CC54)cc3)sc2c1 (centres undefined) | -101*
Cc1ccc2c(c1)sc[n+]2Cc1ccccc1 | -256*
Cc1ccc(-n2nc3c(n2)/C(=N/O)CC/C3=N\O)cc1 | -89*
O=C(Nc1ccc2ncccc2c1)c1ccccc1Br | -297*
O=C(Nc1ccccc1F)C1COc2ccccc2O1 (centres undefined) | -91*
CC1=NN(c2ccccc2)C(=O)/C1=C\c1cc(C)n(-c2ccccc2)c1C | -82*
CCC(=O)Nc1c(C(=O)Nc2cccc(OC)c2)oc2ccccc12 | -123*
Clc1ccc2nc(N3CCN(c4ccccc4)CC3)sc2c1 | -109*
O=c1c2ccccc2nc2ccc(NCc3ccco3)nn12 | -144*
CN(C)c1ccc(/C=C/C(=O)c2ccccc2O)cc1 | -197*
Cc1nn(C(C)(C)C)c(C)c1/C=N/OC(=O)Nc1ccc(Cl)cc1 | 94

Source: PubChem BioAssay
